# From PubChem BioAssay (Tox21)
# Where “and” joins values, the source holds several entries; their conditions need not be identical. Equal values may be shown once. Records with an inconclusive call do not appear. Where a call stands in place of a potency, no number is given. Some compounds were tested as several samples or in several runs, with calls that do not always agree. Calls of active or inactive are those of the source. Calls come from the whole dose curve; as a rule, active = well fitted curve in the direction sought with a large enough effect in the repeat runs; inconclusive = weak or mixed curves; inactive = no such curve, though single readings can be large; an effect the other way counts as inactive or inconclusive.
# Tests used:
# [1] = qHTS RealTime-Glo MT Cell Viability Assay in HepG2 cells - 40 hour (AID 1224870); note: nearly all actives have a fitted effect of over 50% in size
# In short: (§1)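 HepG2 cells mixed with RealTime-Glo MT reagents (NanoLuc plus cell-permeant prosubstrate) were seeded at 600 cells/well, incubated 5 h at 37 C/5% CO2, then pinned with compounds in DMSO; nonlytic luminescence tracked viability during 40 h treatment.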
# [2] = A CellTox Green Cytotoxicity Assay to monitor cytotoxicity in HEK293 cells - 40 hour (AID 1224871); note: nearly all actives have a fitted effect of over 45% in size
# In short: (§2)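 Fluorescence from a DNA-binding dye excluded by viable cells was measured repeatedly in the same HEK293 wells (600 cells/well) during continuous compound exposure at 37 C. Each assay gives one read point: 0, 8, 16, 24, 32 or 40 h.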
# [3] = qHTS RealTime-Glo MT Cell Viability Assay in HEK293 cells - 16 hour (AID 1224872); note: top concentration of the series differs between compounds; nearly all actives have a fitted effect of over 50% in size
# In short: (§3)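 Assay medium contained NanoLuc luciferase plus cell-permeant prosubstrate, added with HEK293 cells at 600 cells/well. After 5 h at 37 C/5% CO2 compounds were added; plates stayed at 37 C for 40 h with serial luminescence reads.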
# [4] = qHTS RealTime-Glo MT Cell Viability Assay in HepG2 cells - 8 hour (AID 1224873); note: nearly all actives have a fitted effect of over 55% in size
# In short: as §1
# [5] = qHTS RealTime-Glo MT Cell Viability Assay in HEK293 cells - 40 hour (AID 1224874); conditions: RealTime-Glo luminescence; max response: stronger effect = lower value; note: nearly all actives have a fitted effect of over 50% in size; note: potency is the fitted concentration of half-maximal effect
# In short: (§4)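 Luminescence, which tracks viable cell number through reduction of the prosubstrate to a NanoLuc substrate, was read over continuous 37 C culture. Cells (600/well) were premixed with reagent and rested 5 h before 23 nL of compound in DMSO was pinned.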
# [6] = A CellTox Green Cytotoxicity Assay to monitor cytotoxicity in HEK293 cells - 24 hour (AID 1224875); note: series mostly up to about 77 µM; nearly all actives have a fitted effect of over 45% in size
# In short: as §2
# [7] = A CellTox Green Cytotoxicity Assay to monitor cytotoxicity in HepG2 cells - 16 hour (AID 1224876); note: nearly all actives have a fitted effect of over 45% in size; note: potency is the fitted concentration of half-maximal effect
# In short: (§5)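 Real-time cytotoxicity: fluorescence of a cell-impermeant cyanine dye binding DNA of dead HepG2 cells, measured repeatedly (0–40 h) during compound exposure at 37 C. Cells seeded 600/well with reagent, dosed after 5 h.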
# [8] = qHTS RealTime-Glo MT Cell Viability Assay in HepG2 cells - 32 hour (AID 1224877); note: nearly all actives have a fitted effect of over 55% in size
# In short: (§6)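 qHTS, HepG2, 600 cells/well, RealTime-Glo (NanoLuc + prosubstrate) added with cells; 5 h preincubation; DMSO compound addition; 37 C; luminescence at 0/8/16/24/32/40 h.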
# [9] = A CellTox Green Cytotoxicity Assay to monitor cytotoxicity in HepG2 cells - 24 hour (AID 1224878); note: nearly all actives have a fitted effect of over 45% in size; note: potency is the fitted concentration of half-maximal effect
# In short: as §5
# [10] = qHTS RealTime-Glo MT Cell Viability Assay in HEK293 cells - 0 hour (AID 1224880)
# In short: as §4
# [11] = A CellTox Green Cytotoxicity Assay to monitor cytotoxicity in HEK293 cells - 32 hour (AID 1224881); note: nearly all actives have a fitted effect of over 40% in size
# In short: as §2
# [12] = A CellTox Green Cytotoxicity Assay to monitor cytotoxicity in HepG2 cells - 0 hour (AID 1224882); note: nearly all actives have a fitted effect of over 35% in size; note: potency is the fitted concentration of half-maximal effect
# In short: as §5
# [13] = A CellTox Green Cytotoxicity Assay to monitor cytotoxicity in HepG2 cells - 32 hour (AID 1224883); note: nearly all actives have a fitted effect of over 50% in size; note: potency is the fitted concentration of half-maximal effect
# In short: as §5
# [14] = qHTS RealTime-Glo MT Cell Viability Assay in HEK293 cells - 24 hour (AID 1224886)
# In short: as §3
# [15] = qHTS RealTime-Glo MT Cell Viability Assay in HEK293 cells - 8 hour (AID 1224887)
# In short: as §4
# [16] = qHTS RealTime-Glo MT Cell Viability Assay in HepG2 cells - 0 hour (AID 1224889); note: nearly all actives have a fitted effect of over 50% in size
# In short: as §6
# [17] = qHTS RealTime-Glo MT Cell Viability Assay in HepG2 cells - 16 hour (AID 1224885); note: nearly all actives have a fitted effect of over 50% in size
# In short: as §6
# [18] = A CellTox Green Cytotoxicity Assay to monitor cytotoxicity in HEK293 cells - 8 hour (AID 1224884); note: nearly all actives have a fitted effect of over 35% in size
# In short: as §2
# [19] = A CellTox Green Cytotoxicity Assay to monitor cytotoxicity in HepG2 cells - 40 hour (AID 1224879); note: nearly all actives have a fitted effect of over 40% in size; note: potency is the fitted concentration of half-maximal effect
# In short: as §5
# [20] = A CellTox Green Cytotoxicity Assay to monitor cytotoxicity in HEK293 cells - 16 hour (AID 1224888); note: nearly all actives have a fitted effect of over 35% in size
# In short: as §2
structure (smiles),measurement,setting,value
CNC(=O)O/N=C(\SC)C(=O)N(C)C,outcome,[1],inactive
same,Potency,[2],inactive
same,outcome,[3],inactive
same,outcome,[4],inactive
same,max response,[5],-3.21% (inactive) and 9.55% (inactive)
same,Potency,[6],inactive
same,Potency,[7],inactive
same,outcome,[8],inactive
same,Potency,[9],inactive
same,outcome,[10],inactive
same,Potency,[11],inactive
same,Potency,[12],inactive
same,Potency,[13],inactive
same,outcome,[14],inactive
same,outcome,[15],inactive
same,outcome,[16],inactive
OC[C@@H](O)[C@H]1O[C@@H]2O[C@H](C(Cl)(Cl)Cl)O[C@@H]2[C@H]1O,outcome,[1],inactive
same,Potency,[2],inactive
same,outcome,[3],inactive
same,outcome,[4],inactive
same,max response,[5],-9.36% (inactive) and 2.42% (inactive)
same,Potency,[6],inactive
same,Potency,[7],inactive
same,outcome,[8],inactive
same,Potency,[9],inactive
same,outcome,[10],inactive
same,Potency,[11],inactive
same,Potency,[12],inactive
same,Potency,[13],inactive
same,outcome,[17],inactive
same,outcome,[14],inactive
same,outcome,[15],inactive
same,outcome,[16],inactive
N#Cc1cccc(C#N)c1,outcome,[1],inactive
same,Potency,[2],inactive
same,outcome,[3],inactive
same,outcome,[4],inactive
same,max response,[5],2.43% (inactive) and 3.42% (inactive)
same,Potency,[6],inactive
same,Potency,[7],inactive
same,outcome,[8],inactive
same,Potency,[9],inactive
same,outcome,[10],inactive
same,Potency,[11],inactive
same,Potency,[12],inactive
same,Potency,[13],inactive
same,outcome,[17],inactive
same,outcome,[14],inactive
same,outcome,[15],inactive
same,outcome,[16],inactive
Nc1cccc(Cl)c1,outcome,[1],inactive
same,outcome,[3],inactive
same,outcome,[4],inactive
same,Potency,[5],21.9 µM (active)
same,max response,[5],0.922% (inactive)
same,Potency,[6],inactive
same,Potency,[7],inactive
same,outcome,[8],inactive
same,Potency,[9],inactive
same,outcome,[10],inactive
same,Potency,[11],inactive
same,Potency,[12],inactive
same,Potency,[13],inactive
same,outcome,[17],inactive
same,outcome,[14],inactive
same,outcome,[15],inactive
same,outcome,[16],inactive
Cc1ccc(O)c(C)c1,outcome,[1],inactive
same,Potency,[2],inactive
same,outcome,[3],inactive
same,outcome,[4],inactive
same,max response,[5],4.17% (inactive) and 0.581% (inactive)
same,Potency,[6],inactive
same,Potency,[7],inactive
same,outcome,[8],inactive
same,Potency,[9],inactive
same,outcome,[10],inactive
same,Potency,[11],inactive
same,Potency,[12],inactive
same,Potency,[13],inactive
same,Potency,[18],inactive
same,outcome,[14],inactive
same,outcome,[15],inactive
same,outcome,[16],inactive
C=CC#N,outcome,[1],inactive
same,Potency,[2],inactive
same,outcome,[3],inactive
same,outcome,[4],inactive
same,max response,[5],-6.45% (inactive) and -0.644% (inactive)
same,Potency,[6],inactive
same,Potency,[7],inactive
same,outcome,[8],inactive
same,Potency,[9],inactive
same,outcome,[10],inactive
same,Potency,[11],inactive
same,Potency,[12],inactive
same,Potency,[13],inactive
same,Potency,[18],inactive
same,outcome,[14],inactive
same,outcome,[15],inactive
same,outcome,[16],inactive
COP(=S)(OC)Oc1ccc(SC)c(C)c1,outcome,[1],inactive
same,Potency,[2],inactive
same,outcome,[3],inactive
same,outcome,[4],inactive
same,max response,[5],-4.14% (inactive) and -8.35% (inactive) and 5.42% (inactive)
same,Potency,[6],inactive
same,Potency,[7],inactive
same,outcome,[8],inactive
same,Potency,[9],inactive
same,outcome,[10],inactive
same,Potency,[11],inactive
same,Potency,[12],inactive
same,Potency,[13],inactive
same,Potency,[18],inactive
same,outcome,[14],inactive
same,outcome,[15],inactive
same,outcome,[16],inactive
[N-]=[N+]=CC(=O)OC[C@H](N)C(=O)O,outcome,[1],inactive
same,outcome,[3],inactive
same,outcome,[4],inactive
same,max response,[5],8.97% (inactive) and 11.4% (inactive)
same,Potency,[6],inactive
same,Potency,[7],27.5 µM (active) and inactive
same,outcome,[8],inactive
same,Potency,[9],24.5 µM (active) and inactive
same,Potency,[19],43.6 µM (active) and inactive
same,outcome,[10],inactive
same,Potency,[11],inactive
same,Potency,[12],34.7 µM (active) and inactive
same,Potency,[13],38.9 µM (active) and inactive
same,Potency,[18],inactive
same,outcome,[17],inactive
same,outcome,[14],inactive
same,outcome,[15],inactive
same,outcome,[16],inactive
C=CCN=C=S,outcome,[1],inactive
same,outcome,[3],inactive
same,outcome,[4],inactive
same,max response,[5],17.8% (inactive) and 1.95% (inactive)
same,Potency,[6],inactive
same,Potency,[7],inactive
same,outcome,[8],inactive
same,Potency,[9],inactive
same,Potency,[19],inactive
same,outcome,[10],inactive
same,Potency,[11],inactive
same,Potency,[12],inactive
same,Potency,[13],inactive
same,Potency,[18],inactive
same,outcome,[17],inactive
same,outcome,[14],inactive
same,outcome,[15],inactive
same,outcome,[16],inactive
CCOP(=S)(OCC)Oc1cc(C)nc(C(C)C)n1,outcome,[1],inactive
same,Potency,[2],inactive
same,outcome,[3],inactive
same,outcome,[4],inactive
same,max response,[5],2.72% (inactive) and 7.6% (inactive) and 1.58% (inactive)
same,Potency,[6],inactive
same,Potency,[7],inactive
same,outcome,[8],inactive
same,Potency,[9],inactive
same,outcome,[10],inactive
same,Potency,[11],inactive
same,Potency,[12],inactive
same,Potency,[13],inactive
same,outcome,[14],inactive
same,outcome,[15],inactive
same,Potency,[20],inactive
same,outcome,[16],inactive
ClCCOCCCl,outcome,[1],inactive
same,outcome,[3],inactive
same,outcome,[4],inactive
same,max response,[5],-3.17% (inactive) and -5.17% (inactive)
same,Potency,[6],inactive
same,Potency,[7],inactive
same,outcome,[8],inactive
same,Potency,[9],inactive
same,Potency,[19],inactive
same,outcome,[10],inactive
same,Potency,[11],inactive
same,Potency,[12],inactive
same,Potency,[13],inactive
same,Potency,[18],inactive
same,outcome,[17],inactive
same,outcome,[14],inactive
same,outcome,[15],inactive
same,outcome,[16],inactive
Cc1ccccc1N,outcome,[1],inactive
same,Potency,[2],inactive
same,outcome,[3],inactive
same,outcome,[4],inactive
same,Potency,[6],inactive
same,Potency,[7],inactive
same,outcome,[8],inactive
same,Potency,[9],inactive
same,Potency,[19],inactive
same,outcome,[10],inactive
same,Potency,[11],inactive
same,Potency,[12],inactive
same,Potency,[13],inactive
same,outcome,[17],inactive
same,outcome,[14],inactive
same,outcome,[15],inactive
same,Potency,[20],inactive
same,outcome,[16],inactive
CCOP(=S)(OCC)Oc1ccc([N+](=O)[O-])cc1,outcome,[1],inactive
same,outcome,[3],inactive
same,outcome,[4],inactive
same,max response,[5],-18.1% (inactive) and -17.8% (inactive)
same,Potency,[6],inactive
same,Potency,[7],inactive
same,outcome,[8],inactive
same,Potency,[9],inactive
same,Potency,[19],inactive
same,outcome,[10],inactive
same,Potency,[11],inactive
same,Potency,[12],inactive
same,Potency,[13],inactive
same,Potency,[18],inactive
same,outcome,[17],inactive
same,outcome,[14],inactive
same,outcome,[15],inactive
same,Potency,[20],inactive
same,outcome,[16],inactive
Cc1ccc(N)cc1,outcome,[1],inactive
same,Potency,[2],inactive
same,outcome,[3],inactive
same,outcome,[4],inactive
same,max response,[5],-16.7% (inactive) and 1.44% (inactive) and -0.523% (inactive)
same,Potency,[6],inactive
same,Potency,[7],inactive
same,outcome,[8],inactive
same,Potency,[9],inactive
same,outcome,[10],inactive
same,Potency,[11],inactive
same,Potency,[12],inactive
same,Potency,[13],inactive
same,Potency,[18],inactive
same,outcome,[14],inactive
same,outcome,[15],inactive
same,outcome,[16],inactive
